The panel holds about 83,000 compounds, 20% with a hit somewhere; the sample as a whole holds those more often.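 Results are percent growth after 48 hours of single-concentration exposure. 100 means growth as in untreated cells, lower positive values show inhibition; negative values down to -100 show cell death.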 A number with no mark means an inactive call. Activity calls are given as the source filed them. Rule for the calls: active = growth percent below 10; inactive = the rest.

Some test systems named below: SR leukemia; RPMI-8226 leukemia; OVCAR-8 ovarian; OVCAR-5 ovarian; OVCAR-4 ovarian; SK-OV-3 ovarian; IGROV1 ovarian; OVCAR-3 ovarian; HS 578T breast; NCI/ADR-RES ovarian.
Holding throughout (experiment): NCI-60 one-dose screen, 48 h (100 = growth as untreated, 0 = no growth, -100 = all killed)
What all share (conditions): 10 µM unless noted

As to `COc1cc(-n2cc(-c3cc(O)c(C/C=C(\C)CCC=C(C)C)c(O)c3)nn2)cc2c1O[C@]1(C)CC[C@@H](O)C(C)(C)[C@H]1C2`, the growth was 4.49% (active) with SR leukemia; -17.8% (active) in the experiment on RPMI-8226 leukemia; 16.4% with OVCAR-8 ovarian; 29.6% with OVCAR-5 ovarian; 37.9% with OVCAR-4 ovarian; 34.8% with SK-OV-3 ovarian. Moreover, the growth was 23.8% in the experiment on IGROV1 ovarian, -19.6% (active) with OVCAR-3 ovarian, 19.6% in the experiment with HS 578T breast and 17.3% with NCI/ADR-RES ovarian.
Take `Cc1ccc(C2=Nc3c(N)ncnc3NC(c3ccc4c(c3)OCO4)C2)cc1` (stereo not given): the growth in the experiment with SR leukemia was 15.8%; in the experiment on RPMI-8226 leukemia, 40.1%; with OVCAR-8 ovarian, 81%; with OVCAR-5 ovarian it was 74.6%; in the experiment on OVCAR-4 ovarian, 87.6%; in the experiment with SK-OV-3 ovarian, 78.3%. Besides, the growth in the experiment with IGROV1 ovarian was 32%; in the experiment with OVCAR-3 ovarian, 37.8%; with HS 578T breast it was 78%; in the experiment on NCI/ADR-RES ovarian, 17.8%.
As for `Nc1ncnc2c1N=C(c1ccc(Cl)cc1)CC(c1ccc3c(c1)OCO3)N2` (stereo not given), the growth in the experiment on SR leukemia was 77.3%; in the experiment on RPMI-8226 leukemia it was 60.3%; with OVCAR-8 ovarian, 91.7%; with OVCAR-5 ovarian it was 85.6%; in the experiment with OVCAR-4 ovarian, 98.6%; in the experiment on SK-OV-3 ovarian it was 21%. Also, the growth in the experiment on IGROV1 ovarian is 46%; in the experiment with OVCAR-3 ovarian, 85.5%; with HS 578T breast, 93.8%; with NCI/ADR-RES ovarian, 98.2%.
Regarding `CC(C)c1ccc(COCc2cc(CN3CCCC3)c(O)c3ncccc23)cc1`, the growth was -6.27% (active) with SR leukemia; -21.4% (active) in the experiment with RPMI-8226 leukemia; -10.8% (active) in the experiment on OVCAR-8 ovarian; 32.8% with OVCAR-5 ovarian; -6.36% (active) with OVCAR-4 ovarian; -16.4% (active) with SK-OV-3 ovarian. In addition, the growth in the experiment on IGROV1 ovarian is 9.42% (active); in the experiment with OVCAR-3 ovarian, -34.2% (active); in the experiment with HS 578T breast it was 41.6%; in the experiment on NCI/ADR-RES ovarian, -51.2% (active).
Regarding `COc1cccc([C@H]2c3[nH]c4ccccc4c3C[C@H]3C(=O)N(CCCCCCC(=O)NO)CC(=O)N23)c1`, the growth is 4.26% (active) with SR leukemia; 14.6% in the experiment with RPMI-8226 leukemia; 65.6% in the experiment with OVCAR-8 ovarian; 62.1% in the experiment with OVCAR-5 ovarian; 62% with OVCAR-4 ovarian; 77.1% in the experiment with SK-OV-3 ovarian. Also, the growth is 64.4% in the experiment with IGROV1 ovarian, 64.7% in the experiment with OVCAR-3 ovarian, 59.6% in the experiment on HS 578T breast and 91.1% in the experiment with NCI/ADR-RES ovarian.
For `CCCCCCCCCCCCCCCC(N)c1ccccc1` (stereo not given), the growth in the experiment on SR leukemia was -26.1% (active); with RPMI-8226 leukemia, -27.9% (active); with OVCAR-8 ovarian it was -26.3% (active); in the experiment with OVCAR-5 ovarian, 79.7%; with OVCAR-4 ovarian it was -15.8% (active); in the experiment on SK-OV-3 ovarian, 77.1%. Further, the growth in the experiment on IGROV1 ovarian was -46.6% (active); in the experiment on OVCAR-3 ovarian it was -70.2% (active); in the experiment on HS 578T breast, 60.6%; with NCI/ADR-RES ovarian, -31.1% (active).
Take `CCCNC(=O)Oc1ccc(/C(=C(/C)Cc2ccc(OC)cc2)c2ccc(OCCCN(C)C)cc2)cc1`: the growth was 8.47% (active) in the experiment with SR leukemia; 77.3% with RPMI-8226 leukemia; 86.5% with OVCAR-8 ovarian; 94% in the experiment on OVCAR-5 ovarian; 85.2% in the experiment on OVCAR-4 ovarian; 98.3% in the experiment on SK-OV-3 ovarian. The growth in the experiment with IGROV1 ovarian was 91.1%; in the experiment on OVCAR-3 ovarian, 94.3%; in the experiment on HS 578T breast it was 72.3%; in the experiment with NCI/ADR-RES ovarian, 79.1%.
Turning to `CC(C)=NNc1ccccn1`, the growth was 32% in the experiment with SR leukemia; 70.3% in the experiment with RPMI-8226 leukemia; 29% in the experiment with OVCAR-8 ovarian; 54.4% with OVCAR-5 ovarian; 12% with OVCAR-4 ovarian; 26.2% with SK-OV-3 ovarian. Also, the growth was 63.2% in the experiment with IGROV1 ovarian, 18.8% with OVCAR-3 ovarian, 79.5% in the experiment on HS 578T breast and 33.5% in the experiment on NCI/ADR-RES ovarian.
On to `COc1cc2c(c(OC)c1OC)CCC(c1cccc(C(=O)Nc3cccc(Br)c3)c1)O2` (stereo not given), for which the growth in the experiment with SR leukemia was 35.6%; in the experiment with RPMI-8226 leukemia, 50%; with OVCAR-8 ovarian, 81.1%; in the experiment on OVCAR-5 ovarian, 81.3%; in the experiment on OVCAR-4 ovarian it was 55%; in the experiment on SK-OV-3 ovarian it was 78%. Moreover, the growth was 81.8% with IGROV1 ovarian, 74.7% with OVCAR-3 ovarian, 66.7% in the experiment on HS 578T breast and 79.6% in the experiment on NCI/ADR-RES ovarian.
Take `COc1cc(CNC(=O)/C=C/C=C/c2ccc3c(c2)OCO3)ccc1OCc1cn(-c2ccc(C)c(C)c2)nn1`: the growth in the experiment on SR leukemia is 81.5%; in the experiment with RPMI-8226 leukemia it was 86.3%; in the experiment with OVCAR-8 ovarian it was 71.3%; in the experiment on OVCAR-5 ovarian, 104%; with OVCAR-4 ovarian, 46.7%; in the experiment on SK-OV-3 ovarian it was 86.5%. For the same compound, the growth is 76.1% with IGROV1 ovarian, 82.8% in the experiment with OVCAR-3 ovarian, 91.4% with HS 578T breast and 80.5% in the experiment on NCI/ADR-RES ovarian.
Consider `Cc1ccc(Sc2oc(-c3ccc(C)cc3)nc2[P+](c2ccccc2)(c2ccccc2)c2ccccc2)cc1`, for which the growth is -18.8% (active) with SR leukemia; -37.6% (active) in the experiment with RPMI-8226 leukemia; 5.45% (active) in the experiment on OVCAR-8 ovarian; 7.79% (active) in the experiment with OVCAR-5 ovarian; -3.08% (active) with OVCAR-4 ovarian; -3.38% (active) with SK-OV-3 ovarian. The growth in the experiment on IGROV1 ovarian is -74.4% (active); in the experiment on OVCAR-3 ovarian, -3.45% (active); in the experiment with HS 578T breast, -8.27% (active); with NCI/ADR-RES ovarian it was 1.73% (active).
With `CC(C)N1CCN(Cc2ccc3c(NNC(=O)c4ccccc4)nc4cc(F)ccc4n23)CC1`, the growth was 8.09% (active) in the experiment on SR leukemia; 26.5% in the experiment with RPMI-8226 leukemia; 17.9% in the experiment on OVCAR-8 ovarian; 59.6% with OVCAR-5 ovarian; 21.2% in the experiment with OVCAR-4 ovarian; 35% with SK-OV-3 ovarian. Further, the growth was 21.4% in the experiment on IGROV1 ovarian, 39.8% in the experiment on OVCAR-3 ovarian, 75.8% in the experiment with HS 578T breast and 6.16% (active) with NCI/ADR-RES ovarian.
With `O=C(NCc1ccccc1)Nc1ccccc1CNc1nc(Nc2ccc(OCCN3CCCC3)cc2)ncc1Cl`, the growth with SR leukemia was 7.02% (active); in the experiment on RPMI-8226 leukemia, 76.1%; in the experiment on OVCAR-8 ovarian it was 89.9%; in the experiment with OVCAR-5 ovarian, 112%; in the experiment with OVCAR-4 ovarian, 81.2%; with SK-OV-3 ovarian, 99.3%. Also, the growth in the experiment on IGROV1 ovarian was 100%; in the experiment on OVCAR-3 ovarian it was 104%; in the experiment on HS 578T breast, 98%; in the experiment with NCI/ADR-RES ovarian, 92.2%.

(Values after PubChem BioAssay (NCI).)
